# Data taken from PubChem BioAssay AID1508637 (National Center for Advancing Translational Sciences (NCATS), 2021).
# Records with an inconclusive call do not appear. Activity calls are given as the source filed them. Calls follow the shape of the dose curve; as a rule, active = well fitted inhibition curve with a large enough effect; inconclusive = small, poorly fitted or top-dose-only effect; inactive = flat fitted curve, though single readings scatter. Starred links: 1 amine or outer side, 2 acyl side, 3 side chain; linkers in the order of their positions; H or OH if unused. Positions of bridges follow the written chain, without caps; N, C: chain ends. Non-standard residues stand in square brackets, D forms with d. Residues, ends and D or L forms follow the SMILES beside them. Chains are numbered I, II in the order given. ξ: configuration not given here. *: point of attachment. Actinocin(9to1) = Cc1c2oc3c(C)ccc(C(=O)[*:1])c3nc-2c(C(=O)[*:2])c(N)c1=O; ξNMeV = CNC(C(=O)O)C(C)C; Cbz = O=C(OCc1ccccc1)*; Nva = CCC[CH](N)C(=O)O; ξV = CC(C)C(N)C(=O)O; Sar = CNCC(=O)O
# Assay: qHTS for characterization and localization of zebrafish homologs of the human ABCB1 multidrug transporter: empty vector transfected cells
# Details: empty vector transfected control cells, CellTiter-Glo luminescence viability, 72 h; series mostly up to 46.1 µM; activity change, negative = inhibition: at the top concentration
# Source text: The zebrafish has emerged as a potential model to study the blood-brain barrier (BBB) given its similarities with mammalian systems. However, little information has been available with regard to homologous ATP-binding cassette transporters expressed at the zebrafish BBB. Two transporters that are highly expressed at the human BBB are P-glycoprotein (P-gp, encoded by the ABCB1 gene) and ABCG2 (encoded by the ABCG2 gene). In this study, we focus on characterization of P-gp homologs in the zebrafish, which has two genes that are homologous to human ABCB1 - abcb4 and abcb5. We generated stably-transfected cell lines to determine their substrate specificities. […] Zebrafish abcb4 also colocalized with claudin 5 expression in brain endothelial cells.
# A high-throughput screen was performed as previously described on empty vector transfected cells, P-gp-overexpressing MDR-19 cells and cells transfected with full-length zebrafish abcb4 (ZF Abcb4) or abcb5 (ZF Abcb5). Briefly, cells were plated into 1536-well plates at a density of 500 cells/well in 5 uL media. P-gp substrate compounds (approximately 90) selected from our previous study were then added at varying concentrations using a 1536-head pin tool (Kalypsis, San Diego, CA) and plates were incubated at 37C in 5% CO2 for 72 h. CellTiter-Glo reagent (Promega) was dispensed into the wells, incubated for 5 min and luminescence was read on a ViewLux instrument (Perkin-Elmer).
# Cytotoxic compounds were defined as those that yielded a curve class of -1.1, -1.2, -2.1, -2.2, -2.3, or -2.4, a maximum response of >50% and an AC50 of < 10 uM. All compounds from screening analysis were tested in Vector (empty vector control), MDR-19 (P-gp overexpressing), zebrafish abcb4 (ZF Abcb4) and abcb5 (ZF Abcb5) expression cell lines.
# 1. Tobie D Lee, Olivia W Lee, Kyle R Brimacombe, Lu Chen, Rajarshi Guha, Sabrina Lusvarghi, Bethilehem G Tebase, Carleen Klumpp-Thomas, Robert W Robey, Suresh V Ambudkar, Min Shen, Michael M Gottesman, Matthew D Hall. A High-Throughput Screen of a Library of Therapeutics Identifies Cytotoxic Substrates of P-glycoprotein. Mol Pharmacol. 2019, Nov;96(5):629-640.
Compound,Potency,"activity change, negative = inhibition"
C=CCNC1=C2CC(C)CC(OC)C(O)C(C)/C=C(\C)C(OC(N)=O)C(OC)/C=C/C=C(\C)C(=O)NC(=CC1=O)C2=O (stereo not given),1480 nM (active),–
CCCCc1nc2cc(C=CC(=O)NO)ccc2n1CCN(CC)CC,3320 nM (active),–
CCN(CCCO)CCCOc1ccc2c(Nc3cc(CC(=O)Nc4cccc(F)c4)[nH]n3)ncnc2c1,–,-7.2% (inactive)
Cc1cc(Nc2cc(NC(=O)c3c(Cl)cccc3Cl)ccn2)nc(N)n1,4180 nM (active),–
CC(C)(C)c1cnc(CSc2cnc(NC(=O)C3CCNCC3)s2)o1,1080 nM (active),–
CCCC(C=O)NC(=O)C(CC(C)C)NC(=O)C(CC(C)C)NC(=O)OCc1ccccc1 (stereo not drawn) (Cbz-Leu-Leu-[Nva]-aldehyde; configuration not given here),1480 nM (active),–
Cn1cc(-c2[nH]c3cc(NC(=O)[C@H](N)C4CCCCC4)cc4c3c2C=NNC4=O)cn1,418 nM (active),–
CN(C)C/C=C/C(=O)Nc1cccc(C(=O)Nc2ccc(Nc3nccc(-c4cccnc4)n3)cc2)c1,18700 nM (active),–
COc1cc2c(NC3CCN(C(C)C)CC3)nc(N3CCCN(C)CC3)nc2cc1OCCCN1CCCC1,16600 nM (active),–
CCn1c(-c2nonc2N)nc2c(C#CC(C)(C)O)ncc(OC[C@H]3CCCNC3)c21,1180 nM (active),–
CC[C@@H]1C(=O)N(C)c2cnc(Nc3ccc(C(=O)NC4CCN(C)CC4)cc3OC)nc2N1C1CCCC1,46.9 nM (active),–
CC[n+]1c(-c2ccccc2)c2cc(N)ccc2c2ccc(N)cc21,332 nM (active),–
CC(=O)O[C@@H]1C[C@H](O)[C@@]23CO[C@@H](O)C1(C)[C@@H]2C[C@@H](O)[C@]1(C)[C@@H]3C(=O)[C@H](OC(C)=O)[C@@]2(C)[C@H](c3ccoc3)C[C@H]3O[C@]321,93.5 nM (active),–
C[C@@H](Oc1cc(-n2cnc3ccc(CN4CCN(C)CC4)cc32)sc1C(N)=O)c1ccccc1C(F)(F)F,37.2 nM (active),–
CC(C)C[C@@H](C=O)NC(=O)[C@H](CC(C)C)NC(=O)[C@H](CC(C)C)NC(=O)OCc1ccccc1 (Cbz-Leu-Leu-Leu-aldehyde),1320 nM (active),–
N=C(N)c1ccc(OCCCCCOc2ccc(C(=N)N)cc2)cc1,2640 nM (active),–
NC(=O)Nc1cc(-c2cccc(F)c2)sc1C(=O)N[C@H]1CCCNC1,590 nM (active),–
CCC1=CC2CN(C1)Cc1c([nH]c3ccccc13)[C@@](C(=O)OC)(c1cc3c(cc1OC)N(C)[C@H]1[C@@](O)(C(=O)OC)[C@H](OC(C)=O)[C@]4(CC)C=CCN5CC[C@]31[C@@H]54)C2 (stereo not given in full),105 nM (active),–
CN(c1ncccc1CNc1nc(Nc2ccc3c(c2)CC(=O)N3)ncc1C(F)(F)F)S(C)(=O)=O,4180 nM (active),–
CC[C@@]1([C@@H]2O[C@@H]([C@H]3O[C@@](O)(CO)[C@H](C)C[C@@H]3C)C[C@@H]2C)CC[C@H]([C@]2(C)CC[C@]3(C[C@H](O)[C@@H](C)[C@@H]([C@@H](C)[C@@H](OC)[C@H](C)C(=O)O)O3)O2)O1,148 nM (active),–

Compound,Potency,"activity change, negative = inhibition"
C[C@@]12O[C@@H](C[C@]1(O)CO)n1c3ccccc3c3c4c(c5c6ccccc6n2c5c31)CNC4=O,2640 nM (active),–
CC1(C)CC[C@]2(C(=O)OC3OC(CO)C(O)C(O)C3O)CC[C@]3(C)C(=CCC4[C@@]5(C)CC[C@H](OC6OC(C(=O)O)C(O)C(O)C6O)C(CO)(CO)C5CC[C@]43C)[C@@H]2C1 (stereo not given in full),2230 nM (active),–
"Cc1c2oc3c(C)ccc(C(=O)N[C@@H]4C(=O)NC(C(C)C)C(=O)N5CCC[C@H]5C(=O)N(C)CC(=O)N(C)C(C(C)C)C(=O)O[C@@H]4C)c3nc-2c(C(=O)N[C@@H]2C(=O)NC(C(C)C)C(=O)N3CCC[C@H]3C(=O)N(C)CC(=O)N(C)C(C(C)C)C(=O)O[C@@H]2C)c(N)c1=O (stereo not given in full) (I: T[ξV]P[Sar][ξNMeV] / II: T[ξV]P[Sar][ξNMeV]; ester I:1-I:C, II:1-II:C; linker I:N-II:N via Actinocin(9to1))",7.4 nM (active),–
Cc1nc(Nc2n[nH]c3c2CN(C(=O)N[C@H](CN(C)C)c2ccccc2)C3(C)C)c2sccc2n1,41.8 nM (active),–
CN(C)C1CCN(C(=O)c2ccc(NC(=O)Nc3nc(N4CCOCC4)nc(N4CCOCC4)n3)cc2)CC1,469 nM (active),–
Cc1cc(N)c2ccccc2[n+]1CCCCCCCCCC[n+]1c(C)cc(N)c2ccccc21,5900 nM (active),–
CC[C@@H]1C(=O)N(C)c2cnc(Nc3ccc(C(=O)NC4CCC(N5CCN(CC6CC6)CC5)CC4)cc3OC)nc2N1C(C)C (stereo not given in full),52.6 nM (active),–
COC[C@H](NC(=O)c1cnc(C)s1)C(=O)N[C@@H](COC)C(=O)N[C@@H](Cc1ccccc1)C(=O)[C@@]1(C)CO1,166 nM (active),–
COc1ccc(CC2C(=O)NC(C)C(=O)N(C)C3Cc4ccc(cc4)Oc4cc(ccc4OC4OC(CO)C(O)C(O)C4O)CC(C(=O)NC(C)C(=O)NC(C)C(=O)N2C)N(C)C3=O)cc1 (stereo not given),88.8 nM (active),–
C=CCn1c(=O)c2cnc(Nc3ccc(N4CCN(C)CC4)cc3)nc2n1-c1cccc(C(C)(C)O)n1,1180 nM (active),–
COCCn1c2c([n+](Cc3cnccn3)c1C)C(=O)c1ccccc1C2=O,16.6 nM (active),–
C/C=C1/NC(=O)C2CSSCCC=CC(CC(=O)NC(C(C)C)C(=O)N2)OC(=O)C(C(C)C)NC1=O (stereo not given),52.6 nM (active),–
NC(=O)Nc1cc(-c2ccc(CN3CCOCC3)c(F)c2)sc1C(=O)N[C@H]1CCCNC1,469 nM (active),–
CC(C)C[C@H](NC(=O)[C@H](CCc1ccccc1)NC(=O)CN1CCOCC1)C(=O)N[C@@H](Cc1ccccc1)C(=O)N[C@@H](CC(C)C)C(=O)[C@@]1(C)CO1,46.9 nM (active),–
CCC(C)C(=O)OC1CC(O)C23C4OCC5(C(O)CC2C1(C)C(O)O4)C3C(=O)C(O)C1(C)C(O)(c2ccoc2)CC2OC251 (stereo not given),1100 nM (active),–
COc1cc2ncn(-c3cc(OCc4ccccc4C(F)(F)F)c(C(N)=O)s3)c2cc1OC,1910 nM (active),–
CC(C)C[C@H](NC(=O)[C@@H](NC(=O)c1cccc(-c2ccccc2)n1)[C@@H](C)O)B(O)O,74.3 nM (active),–
COc1cccc2c1C(=O)c1c(O)c3c(c(O)c1C2=O)C[C@@](O)(C(=O)CO)C[C@H]3O[C@H]1C[C@H](N)[C@@H](O)[C@H](C)O1,105 nM (active),–
CCS(=O)(=O)c1cccc(-c2cc(C(=O)NC3CCN(C)CC3)c(C)c3[nH]c4ncc(C)cc4c23)c1,2350 nM (active),–
CC(=O)C1(O)Cc2c(O)c3c(c(O)c2C(OC2CC(N)C(O)C(C)O2)C1)C(=O)c1c(O)cccc1C3=O (stereo not given),41.8 nM (active),–
